The other results are listed elsewhere or left out. Values without a mark were called inactive.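 The calls were made as follows: active = at highest dose tested, delta Tm positive; inactive = the rest.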
Experiment: Sypro Orange dye melt without protein, dose response, artefact control for Keap1-Nrf2 interaction inhibitor project, biochemical, thermal shift counterscreen, cherry-pick (AID 651858)
Settings: Sypro Orange dye-only thermal melt, no protein, top dose 50 µM, hits give high values

Structure (SMILES)	delta Tm
CCCC(=O)Nc1ccc(C(=O)NCCCn2ccnc2)cc1	-28 °C
CCCC1OC23CCCCC2C(C#N)(C#N)C1(C#N)C(=N)O3 (stereo not given)	-28.4 °C
Nc1ccc2nc3c(=O)[nH]c(=S)[nH]c3nc2c1	-27.3 °C
O=C(Nc1ccccn1)C1CCN(S(=O)(=O)c2ccc3c(c2)OCCO3)CC1	-21.3 °C
COc1ccc(C2c3ccc(O)cc3Oc3ncn(CCCO)c(=N)c32)cc1OC (stereo not given)	-26.7 °C

— PubChem BioAssay AID651858 (Broad Institute, 2012)
